The full list was thinned out, with hits kept by preference.
LASV entry inh: qHTS for Inhibitors of binding or entry into cells for Lassa Virus. hit rate 1.2% among 300,000. Potency, µM (highest dose often 37.9 µM), for inactives: at the highest dose activity change, negative = inhibition, usual class: inhibitors. Lassa virus pseudotype entry inhibition, cell reporter. AID 540256, 2011; calls by dose curve; tested in HEK293 cells; further: potency means the concentration at half of the fitted maximal effect; on the % scale 0 is the no-effect control and ±100 the full control effect; nearly all actives have a fitted effect of over 50% in size
MARV entry inh: qHTS for inhibitors of binding or entry into cells for Marburg Virus | Marburg virus pseudotyped entry inhibition, cell reporter | Potency, µM (highest dose often 37.8 µM), without a hit: top-dose activity change, negative = inhibition, actives largely listed as inhibitors | hit rate 1.8% among 300,000 | AID 540276, 2011; calls by dose curve; tested in HEK293 cells; further: potency means the concentration at half of the fitted maximal effect; on the % scale 0 is the no-effect control and ±100 the full control effect
Shiga inhibitor: A qHTS for Small Molecule Inhibitors of Shiga Toxin; Vero cells, Shiga toxin protein synthesis inhibition reporter; inhibition, % at 38.7 µM; hit rate 9.2% among 290,000; AID 2315, 2010; in the data active means inhibition mostly above about 28%, no sharp cut-off; inactive means mostly below about 43%; further: 0% is about no effect
Cycloheximide cs: Cycloheximide Counterscreen for Small Molecule Inhibitors of Shiga Toxin. cell reporter, cycloheximide protein synthesis inhibition counterscreen. max response, %. hit rate 12% among 300,000. AID 2314, 2010; in the data active means max response mostly above about 13%, no sharp cut-off; inactive means mostly below about 14%; further: read at 38.3 µM for the half of the compounds with a filed dose; 0% is about no effect
AMA1-RON2 inh: qHTS for Inhibitors of AMA1-RON; Towards Development of Antimalarial Drug Lead: Primary Screen | AlphaScreen AMA1-biotinylated RON2 peptide binding | Plasmodium falciparum AMA1 (3D7) - RON2 peptide interaction | hit rate 0.2% among 360,000 | Potency, µM (series often up to 58.2 µM), inactives show at the highest dose activity change, negative = inhibition, usual class: inhibitors | AID 720542, 2013; active means well fitted inhibition curve with a large enough effect; inconclusive means small, poorly fitted or top-dose-only effect; inactive means no such curve, though single readings can be large or run the other way;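 further: potency means the concentration at half of the fitted maximal effect; 0% = vehicle wells and -100% = peptide control; nearly all actives have a fitted effect of over 45% in size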
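AMA1 (3D7) with his tag at 25 nM final met compounds first, then biotinylated RON2 peptide at 25 nM; detection used donor plus acceptor beads, 10 µg/mL apiece, read by AlphaScreen after 30 min at room temperature.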
Numbers without * were called inactive; i = inactive; ? = inconclusive; . = not tested or not shown; [ ] = dose if it differs, or a comment.

SMILES	LASV entry inh	MARV entry inh	Shiga inhibitor	Cycloheximide cs	AMA1-RON2 inh
Cc1c(/C(O)=C2/C(=O)C(=O)N(CCN(C)C)C2c2ccc(C(C)C)cc2)cnn1-c1ccccc1 (stereo not given)	9%[46.1 µM]	-3%[46.1 µM]	4	-1	-2%
CCCCn1cnc2c([nH]c3cc(OC)ccc32)c1=O	?	-2%	21	2	-12%
O=C(CCCC(=O)Nc1ccccc1Br)N/N=C/c1c(F)cccc1Cl	3%	?	-11	-4	5%
CCOC(=O)c1cnn(-c2ccc(C)cc2)c1N	-3%	?	75*	33*	4%
CCC(C)NC(=O)c1ccc2c(c1)nc1n2CCCCC1 (stereo not given)	-4%[46.1 µM]	.	.	.	.
C=C1C(=O)O[C@@H]2[C@H]1CC[C@H](C)[C@]1(O)CCC(=O)[C@@]21C	.	.	48	21*	-7%
Cc1cccc(-c2cc3nc(C)cc(N4CC(C)CC(C)C4)n3n2)c1 (stereo not given)	3%	-2%	6	6	-5%
Cc1ccc2[nH]c3c(=O)n(CCN4CCOCC4)cnc3c2c1	8%	5%	61*	39*	0%
CCN1CCN(Cc2nc3cc(NC(=O)c4ccccc4[N+](=O)[O-])ccc3n2CC)CC1	0%[46.1 µM]	-14%[46.1 µM]	.	.	.
CC1CN(c2ncnc3c2cnn3-c2ccc(Cl)cc2)CC(C)O1 (stereo not given)	.	.	31	15	1%
O=C(CC[C@H]1O[C@@H](n2ccc(=O)[nH]c2=O)[C@H](O)[C@@H]1O)NCc1ccccc1	.	.	.	.	-1%
CC1Cc2ccccc2N1C(=O)COC(=O)c1ccco1 (stereo not given)	.	.	.	.	17%
O=C(O)c1ccc(OCc2cn3ccccc3n2)cc1	.	.	26*	29*	-2%
Cc1cccc(-n2c(=S)[nH]c3c(oc4ccccc43)c2=O)c1	21%	0%	40	8.7*	68%
Cc1cccc(NC(=O)c2cccnc2)c1C	6%	26%	-9	-1	-7%
CC1=NN(c2ccccc2)C(=O)/C1=C/C=C/c1ccccc1	-21%	?	10	-1	3.2µM*
Cc1oc(/N=C/c2ccc(O)cc2O)c(C#N)c1C	13%	8%	117*	37*	3%
CC(=O)c1ccc(CCCCCCCCCC(=O)O)s1	3%	?	-11	-3	11%
CCOC(=O)c1cccc(NS(=O)(=O)c2cc(-c3cnc(C4CC4)o3)ccc2C)c1	-20%[46.1 µM]	.	.	.	.
O=C(CNC(c1ccccc1)c1ccccc1)Nc1ccccc1-c1ccccc1	?	?	-8	-3	-11%[2.32 µM]
CCOc1ccccc1NC(=O)COc1ccc2c(c1)OCO2	1%[46.1 µM]	?	59*	22	-3%
O=C(Cc1ccccc1)N1CCN(Cc2cccc(Br)c2)CC1	.	.	-2	-2	?
O=C(CN1C2CCCC1CC(NC(=O)C1CCCCC1)C2)Nc1ccccc1C(F)(F)F (stereo not given)	?	?	21	-6	-11%
CS(=O)(=O)Nc1ccccc1Oc1ccccc1	0%	-1%	-8	1	-2%
O=C(COC(=O)c1cccnc1Cl)NCc1ccc2c(c1)OCO2	1%	-1%	-12	-2	-7%
SMILES	LASV entry inh	MARV entry inh	Shiga inhibitor	Cycloheximide cs	AMA1-RON2 inh
COc1cccc([C@@H]2Oc3ccc(OC)cc3C(=O)[C@H]2OC(=O)NCc2ccc3c(c2)OCO3)c1	-2%	31%	84*	64*	.
O=[N+]([O-])/C(C(Cl)=C(Cl)Cl)=C1\Nc2ccccc2O1	-2%	0%	71*	17*	37%
CC(C)CN(C(=O)c1ccc(=O)n(C)n1)c1nc2ccccc2s1	?	24%	17	15*	-3%
O=C(COC(=O)c1n[nH]c2ccccc12)c1cc(F)ccc1F	-14%	-20%[46.1 µM]	44*	30*	11%
CCc1ccc(N(C(=O)c2snc(C(N)=O)c2N)C(C(=O)NCC2CCCO2)c2cccs2)cc1 (stereo not given)	?	?	57	37*	11%
COc1cccc(/C=N/NC(N)=S)c1OCc1ccccc1Cl	12%	?	-9	-4	72%
CSc1nc(N)nc(SCC(=O)C23CC4CC(CC(C4)C2)C3)c1C#N	-6%	21µM*	32	20	-8%
CN(C)c1ccc(C(=O)/C=C/c2cccnc2)cc1	.	.	82*	46*	0%
c1ccc(-c2cc(NCCN3CCCCC3)c3ccccc3n2)cc1	?	2.8µM*	-6	-8	3%
CC(C)(C)Cc1nnc(NC(=O)CSc2ccccc2)s1	.	.	14	13*	0%

Compound activity from PubChem.
